Calls of active or inactive are those of the source.
How the values were obtained:
[1] = compound effects on lung adenocarcinoma cell viability – A549, calcein-AM fluorescence, 48 h, basal, profiling panel (AID 1162); details: higher = more signal
[2] = compound effects on differentiated 3T3-L1 adipocyte viability – cell-based, 3T3-L1 adipocytes, calcein-AM fluorescence, 48 h, basal, profiling panel (AID 1163); details: 3T3-L1 adipocytes viability, higher = more signal
[3] = compound effects on hepatocellular carcinoma cell viability – HepG2, calcein-AM fluorescence, 48 h, basal, profiling panel (AID 1164); details: higher = more signal
[4] = compound effects on multiple myeloma cell viability – MM1S, calcein-AM fluorescence, 48 h, basal, profiling panel (AID 1165); details: higher = more signal;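 note: viability of MM1S multiple myeloma cells under basal unstimulated conditions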
[5] = calcein-AM signal in unstimulated myeloma cells – cell-based, calcein-AM fluorescence, 48 h, PK04 Diversity Set, profiling panel (AID 1166); details: RPMI8226 myeloma viability, higher = more signal;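 note: cells grown under basal conditions without added stimulus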
[6] = JC-1 mitochondrial signal, unstimulated HepG2 cells – cell-based, JC-1 fluorescence, 24 h, 100 nL compound, profiling panel (AID 1167); details: HepG2 mitochondrial potential, higher = more signal
[7] = JC-1 mitochondrial signal, unstimulated adipocytes – cell-based, JC-1 fluorescence, 3T3-L1 adipocytes, 24 h, 100 nL compound, profiling panel (AID 1168); details: JC-1 mitochondrial fluorescence, higher = more signal, called active from +8 up or from −8 down
[8] = JC-1 mitochondrial signal, unstimulated myeloma cells – cell-based, JC-1 fluorescence, RPMI8226, 24 h, 100 nL compound, profiling panel (AID 1169); details: JC-1 mitochondrial potential fluorescence, higher = more signal
[9] = JC-1 mitochondrial signal, unstimulated MM1S myeloma – cell-based, JC-1 fluorescence, 24 h, 100 nL compound, profiling panel (AID 1170); details: MM1S mitochondrial potential, higher = more signal
[10] = resazurin metabolic signal in A549 cells – cell-based, resazurin fluorescence, 24 h, PK04 Diversity Set, profiling panel (AID 1171); details: A549 viability, higher = more signal, called active from +8 up or from −8 down
Note: test concentration not given here.

SMILES | z-score [1] | z-score [2] | z-score [3] | z-score [4] | z-score [5] | z-score [6] | z-score [7] | z-score [8] | z-score [9] | z-score [10]
CCc1oc(CC[C@@H](CO)NC(=O)NCCn2cc(C3(O)CCCCC3)nn2)c(C(=O)OC)c1C(=O)OC | -0.0645 | -0.33 | -0.68 | -0.0035 | 0.0168 | -0.176 | -0.0732 (inactive) | 0.756 | 0.14 | -0.892 (inactive)
Cc1ccc(S[C@]2(C(=O)NCCN3CCOCC3)CC(=O)N(Cc3ccccc3Cl)[C@@H]2c2ccc(CO)cc2)cc1 | 0.263 | 1.03 | -0.0334 | 0.368 | -1.77 | 0.482 | -0.41 (inactive) | -0.168 | -1.17 | 1.05 (inactive)
COC(=O)[C@@]1(Cc2ccc(F)cc2)[C@H]2c3cc(C(=O)N4CCCC4)n(Cc4ccc(C)o4)c3C[C@H]2CN1C(=O)c1ccccc1 | -0.981 | 0.681 | -0.498 | -2.99 | -3.74 | 2.32 | 0.096 (inactive) | -0.486 | -2.84 | -0.72 (inactive)
CCN(CC)c1ccc(N2CC=CC34O[C@@H]5/C=C\CCC(C)OC(=O)C5[C@H]3C(=O)N(C(CO)C(C)C)[C@@H]4C2=O)cc1 (stereo not given in full) | -0.0553 | -1.18 | 0.936 | 1.26 | -0.208 | 0.96 | -0.118 (inactive) | 0.0122 | 1.01 | 0.406 (inactive)
COCCCNC(=O)[C@@]1(Cc2ccccc2)N=C(c2ccc(OCCCO)cc2)O[C@H]1c1ccccc1 | -0.736 | -0.493 | -0.104 | -1.03 | -0.856 | 0.00935 | 0.425 (inactive) | -1.11 | -0.314 | 1.57 (inactive)
Cc1ccc(S[C@]2(C(=O)NC3CC3)CC(=O)N(C3Cc4ccccc4C3)[C@@H]2c2ccc(CO)cc2)cc1 | 3.2 | 0.785 | 1.51 | 0.498 | 0.244 | 2.78 | 0.569 (inactive) | 0.763 | -0.0488 | -1.23 (inactive)
CC(C)(C)OC(=O)CC[C@@]1(C(=O)NCCN2CCOCC2)N=C(c2ccc(OCCCO)cc2)O[C@@H]1c1ccccc1N=[N+]=[N-] | 1.2 | 0.698 | 1.33 | -0.849 | -0.187 | 0.749 | 1.66 (inactive) | -0.993 | -0.339 | -0.492 (inactive)
C=CC[C@@]1(C(=O)N(C)C)N=C(c2ccc(OCCCO)cc2)O[C@@H]1c1ccccc1N=[N+]=[N-] | 0.459 | -0.423 | 0.571 | -0.761 | -1.51 | -0.328 | 1.04 (inactive) | -0.874 | -1.31 | -1.48 (inactive)
CC1(C)[C@@H]2CC(C(O)C3C=CC4C(=O)N(c5ccccc5)C(=O)C4N3Nc3ccccc3)=C[C@H]1C2 (stereo not given in full) | -1.66 | -1.16 | -1.16 | -0.528 | -0.209 | -1.79 | -1.46 (inactive) | 0.263 | -0.527 | -0.158 (inactive)
CCCC[C@@H]1C[C@H]1[C@@H](NC(=O)c1ccco1)c1ccc(C(=O)OC)cc1 | -1.06 | -1.16 | -0.998 | -1.77 | -2.42 | -2.68 | -2.2 (inactive) | -0.705 | -1.19 | -0.136 (inactive)
[N-]=[N+]=NCc1ccccc1C[C@]1(C(=O)N2CCOCC2)N=C(c2ccc(OCCCO)cc2)O[C@H]1c1ccccc1N=[N+]=[N-] | -1.37 | 1.97 | -0.956 | -1.28 | -3.42 | 0.665 | -0.817 (inactive) | -1.1 | -1.47 | -0.678 (inactive)
CCOC(=O)C[C@H]1[C@H](OC(=O)c2cc3ccccc3oc2=O)[C@@H](NC(=O)C2CCCCC2)c2cc(OCCCO)ccc2N1C(=O)c1ccccc1 | -0.11 | 3.15 | 0.914 | 0.172 | -0.594 | 1.36 | -0.186 (inactive) | -0.848 | 0.739 | -0.713 (inactive)
C=CCOC(=O)[C@H]1[C@@H]2C(=O)O[C@@H](c3ccccc3)[C@@H](c3ccccc3)N2[C@@H](c2ccc(OCCOC(=O)[C@@H]3C[C@@H]4C(=O)N5CCC[C@H]5C(=O)N4[C@@H]3c3cccc(OCCO)c3)cc2)[C@]12C(=O)Nc1ccccc12 | -0.0865 | 1.05 | -0.786 | -0.423 | 0.107 | -1.41 | -0.0892 (inactive) | -0.737 | -0.421 | -1.65 (inactive)
CN(C)CCCCCCNC(=O)[C@@H]1C[C@@H]2C(=O)N[C@@H](CCCCN)C(=O)N2[C@@H]1c1cccc(OCCO)c1 | 0.73 | 0.565 | 1.25 | -0.137 | 0.207 | 1.87 | 0.247 (inactive) | -0.209 | 0.135 | 0.159 (inactive)
CC(C)c1ccc(NN2C(C(O)c3cc(C(F)(F)F)cc(C(F)(F)F)c3)C=CC3C(=O)N(c4ccccc4)C(=O)C32)cc1 (stereo not given) | -2.37 | 0.15 | -3.12 | -3.4 | -4.14 | -2.69 | -0.414 (inactive) | -0.873 | -1.57 | -2.11 (inactive)
COCCCN1C(=O)[C@@]2(c3ccc([N+](=O)[O-])cc3)CC(=O)N(C3CCCCC3)[C@@H]2c2ccc(CO)cc21 | -0.794 | -1.03 | 0.14 | 0.819 | -1.23 | -0.393 | 0.939 (inactive) | -0.739 | -0.847 | -1.18 (inactive)
C=CCOC(=O)[C@@H]1[C@H]2C(=O)O[C@H](c3ccccc3)[C@H](c3ccccc3)N2[C@H](c2ccc(OCCOC(=O)[C@@H]3C[C@@H]4C(=O)N[C@@H](Cc5ccccc5)C(=O)N4[C@@H]3c3ccc(O)cc3)cc2)[C@@]12C(=O)Nc1ccc(I)cc12 | -1.09 | 1.39 | 0.1 | 0.67 | -0.645 | -1.56 | 0.865 (inactive) | -0.451 | -1.38 | 0.128 (inactive)
COc1ccc(NN2C(C(O)c3ccc([N+](=O)[O-])cc3)C=CC3C(=O)N(C4CCCCC4)C(=O)C32)cc1 (stereo not given) | 0.0649 | -1.33 | 0.52 | 0.538 | -0.465 | -0.0181 | 0.369 (inactive) | 0.919 | -1.71 | 1.01 (inactive)
COc1ccc(C(=O)O[C@H]2CC[C@]3(C)C4=C(CCC3C2(C)C)[C@]2(C)CC[C@H]([C@H](C)CCCC(C)C)[C@@]2(C)CC4)cc1 (stereo not given in full) | 0.373 | 0.586 | 0.729 | 0.41 | 0.784 | 2.19 | 0.375 (inactive) | -0.0976 | -1.47 | 0.936 (inactive)
COC(=O)c1c(CC[C@@H](CO)NC(=O)N2CCC[C@H]2Cn2cc(-c3ccccn3)nn2)oc(C(C)=O)c1C(=O)OC | -0.204 | 1 | -1.02 | 0.208 | 1.18 | -0.443 | -0.922 (inactive) | 0.859 | -0.475 | 0.133 (inactive)
[N-]=[N+]=Nc1ccccc1C[C@@]1(C(=O)NCCN2CCOCC2)N=C(c2ccc(OCCCO)cc2)O[C@@H]1c1ccccc1 | 0.189 | -0.455 | 0.357 | -0.511 | -0.905 | 2.55 | 0.248 (inactive) | -0.293 | -1.35 | -0.524 (inactive)
COC(=O)[C@@]1(Cc2ccccc2)[C@H]2c3cc(C(=O)N(C)C)n(CCSCCO)c3C[C@H]2CN1C(=O)c1ccccc1 | 0.571 | -0.0167 | -0.0301 | -0.614 | -0.933 | -1.37 | -0.728 (inactive) | 0.354 | -0.229 | 0.0392 (inactive)
COCCOC(=O)N1C(=O)[C@@]2(c3cc(C#Cc4ccc(OC)cc4)ccc31)[C@H](c1ccccc1OCCO)N1[C@H](c3ccccc3)[C@H](c3ccccc3)OC(=O)[C@H]1[C@@H]2C(=O)N1CCN(c2ncccn2)CC1 | 0.204 | -0.226 | 0.348 | -0.653 | 0.149 | 0.356 | 2.41 (inactive) | -0.72 | -1.37 | -0.692 (inactive)
COc1ccc(CCN2C(=O)[C@@]3(c4ccc([N+](=O)[O-])cc4)CC(=O)N(C4CCCCC4)[C@@H]3c3ccc(CO)cc32)cc1 | 0.315 | -1.26 | -0.331 | 0.199 | 0.306 | -1.65 | -0.937 (inactive) | -0.694 | -0.838 | -0.113 (inactive)
COCCOC(=O)N1C(=O)[C@@]2(c3cc(C#CCCO)ccc31)[C@H](C(=O)N1CCc3cc(OC)c(OC)cc3C1)[C@H]1C(=O)O[C@H](c3ccccc3)[C@H](c3ccccc3)N1[C@@H]2c1ccc(O)cc1 | -0.235 | 0.0133 | 2.58 | 0.587 | 0.245 | -0.404 | 0.0353 (inactive) | -0.385 | -0.546 | -0.689 (inactive)
C=C(/C(=C/C[C@@H](OC(C)=O)c1ccc(OCCO)cc1)c1cnc2ccccc2c1)C(C)C | 2.72 | 1.39 | 1.25 | -0.924 | 0.559 | 2.07 | -1.27 (inactive) | -0.139 | -1.17 | 0.685 (inactive)
C[N+](C)(C)CCCCNC(=O)[C@H]1C[C@H]2C(=O)N[C@@H](Cc3ccccc3)C(=O)N2[C@H]1c1ccc(O)cc1 | -0.111 | -0.649 | 0.0005 | 0.27 | -0.546 | 0.169 | -0.333 (inactive) | -0.831 | -1.13 | -0.486 (inactive)
COC(=O)[C@@]1(Cc2ccc(F)cc2)[C@H]2c3cc(C(=O)N(C)C)n(CC4CC4)c3C[C@H]2CN1C(=O)c1ccccc1 | -0.654 | 0.128 | -0.0517 | -2.21 | -3.32 | 1.41 | -0.708 (inactive) | -0.858 | -1.21 | -1.38 (inactive)
COC(=O)[C@@]1(Cc2ccc(OC)cc2)[C@H]2c3cc(C(=O)N4CCCC4)n(Cc4ccc(OC)c(OC)c4)c3C[C@H]2CN1C(=O)c1ccccc1 | -0.25 | 0.525 | -1.05 | -0.128 | -0.808 | 4 | 0.0331 (inactive) | -0.16 | -0.602 | 1.21 (inactive)
[N-]=[N+]=NCc1ccccc1C[C@]1(C(=O)NCC(O)CO)N=C(c2ccc(OCCCO)cc2)O[C@H]1c1ccccc1 (stereo not given in full) | -0.691 | 0.0311 | -1.25 | -2.42 | -1.81 | -1.31 | -0.142 (inactive) | -0.547 | -0.727 | -0.246 (inactive)

Source: PubChem BioAssay
